Experimental findings from PubChem BioAssay (EPA / NIEHS) are described below.

The structures appear in SMILES notation. Inconclusive results are not listed. Some structures have more than one record in an assay (separate samples or runs), and their calls can disagree. Activity calls are given as the source filed them. The calls were made as follows: active = hit-call score of the fitted dose curve at least 0.9, where 1 is the maximum; inconclusive = response in the unintended direction; inactive = score below 0.9.

Chain of Peroxisome proliferator-activated receptor gamma (Homo sapiens) (P37231 whole entry, looked up, the tested form may be a part): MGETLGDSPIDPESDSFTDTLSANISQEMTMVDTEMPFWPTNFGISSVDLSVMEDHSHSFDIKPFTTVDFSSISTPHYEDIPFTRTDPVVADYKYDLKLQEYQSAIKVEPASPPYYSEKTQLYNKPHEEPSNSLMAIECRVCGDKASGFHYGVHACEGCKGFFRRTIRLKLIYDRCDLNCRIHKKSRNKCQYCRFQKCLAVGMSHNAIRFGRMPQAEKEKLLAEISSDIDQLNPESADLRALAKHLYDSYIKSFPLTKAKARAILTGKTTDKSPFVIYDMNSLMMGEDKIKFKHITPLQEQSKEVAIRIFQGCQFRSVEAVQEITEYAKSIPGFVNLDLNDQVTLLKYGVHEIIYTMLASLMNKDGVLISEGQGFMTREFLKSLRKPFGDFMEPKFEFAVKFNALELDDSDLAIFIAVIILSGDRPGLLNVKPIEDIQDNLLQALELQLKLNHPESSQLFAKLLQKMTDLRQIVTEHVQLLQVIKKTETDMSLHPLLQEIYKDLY

In one test the target is Retinoic acid receptor RXR-alpha (Homo sapiens) (UniProt P19793). The test is described as follows: OT_NURR1_NURR1RXRa_1440: Odyssey Thera (OT) 24-hour HEK293T Protein Complementation Assay for Nurr1/retinoid X receptor (RXR) (AID 2283386). Summed up: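 HEK293T protein-fragment complementation of Nurr1 and RXRα fused to reporter fragments; compounds 24 h. Fluorescence gain from reconstituted reporter fitted versus DMSO.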
Chain of Retinoic acid receptor RXR-alpha (Homo sapiens) (P19793 whole entry, looked up, the tested form may be a part): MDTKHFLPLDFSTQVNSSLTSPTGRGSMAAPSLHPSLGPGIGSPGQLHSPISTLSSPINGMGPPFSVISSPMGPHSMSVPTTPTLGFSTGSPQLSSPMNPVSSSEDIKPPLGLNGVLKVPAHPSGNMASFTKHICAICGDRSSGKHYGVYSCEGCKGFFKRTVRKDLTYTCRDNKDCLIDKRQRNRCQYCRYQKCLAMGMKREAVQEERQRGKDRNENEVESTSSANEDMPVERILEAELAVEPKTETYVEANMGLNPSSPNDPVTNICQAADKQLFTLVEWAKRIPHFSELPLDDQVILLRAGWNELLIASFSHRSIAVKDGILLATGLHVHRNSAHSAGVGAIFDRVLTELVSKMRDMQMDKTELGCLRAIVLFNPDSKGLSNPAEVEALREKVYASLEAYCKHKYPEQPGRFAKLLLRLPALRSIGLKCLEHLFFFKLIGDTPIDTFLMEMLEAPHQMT
In the case of `O=c1ccc2ccccc2o1`, the compound was called inactive. The same measure, in the same setting: the same measure for `CCCCCCCCCCCO`: “inactive”; for `CCCCCCCCN(C)CCCCCCCC`: “inactive”.

For `Cc1cccc2ccccc12`, the result was inactive. Regarding `Cc1ncc(CO)c(CO)c1O`, the compound was classed as inactive.

For the compound `Cc1cc2c(cc1C(F)(F)F)N(C(=O)Nc1ccc(Oc3cccnc3C)nc1)CC2`, the outcome was inactive.

For orientation: AC50 means the midpoint of the concentration-response curve, whichever way the signal moves. Consider `OC12N=C(c3ccccc3)SC1Cc1cc(Cl)ccc12` (centres undefined), for which the AC50 was 30 µM (active). Consider `CC(C)(c1cc(Br)c(O)c(Br)c1)c1cc(Br)c(O)c(Br)c1`, for which the AC50 is 47.8 µM (active) and the outcome was inactive. Turning to `CCCCCCCCCC(=O)O`, the outcome was inactive. With `COc1cccc([C@H](O)C2CCN(CCc3ccc(F)cc3)CC2)c1OC`, the compound was classed as inactive.

For the compound `CO[C@H]1/C=C/O[C@@]2(C)Oc3c(C)c(O)c4c(O)c(c(/C=N/N5CCN(C)CC5)c(O)c4c3C2=O)NC(=O)/C(C)=C\C=C\[C@H](C)[C@H](O)[C@@H](C)[C@@H](O)[C@@H](C)[C@H](OC(C)=O)[C@@H]1C`, the result was inactive. Turning to `Oc1ccccc1`, the outcome was inactive.

`CC[C@@H]1C[C@H](N(Cc2cc(C(F)(F)F)cc(C(F)(F)F)c2)C(C)=O)c2cc(C(F)(F)F)ccc2N1C(=O)OC(C)C`: the compound was classed as inactive. On to `C[C@]12CC[C@@H]3c4ccc(O)cc4CC[C@H]3[C@@H]1CCC2=O`, for which the AC50 is 32.1 µM (active) and the call was inactive. For the compound `O=C=NCCCCCCN=C=O`, the result was inactive. `O=C(O)c1ccccc1C(=O)OCc1ccccc1`: the call was inactive. With `CN1C(=O)CC[C@H]1c1cccnc1`, the compound was called inactive. The same measure, in the same setting: the same measure for `CCCC(=O)OCCC(C)C`: “inactive”. Turning to `OCCO`, the outcome was inactive. As to `CCN(Cc1cccnc1)C(=O)c1cccc(Cl)c1[C@]1(C)C(=O)N(Cc2ccc(OC)cc2OC)c2ccc(Cl)cc21`, the compound was called inactive. On to `Cc1ccc(C(C)C)cc1`, for which the outcome was inactive. Turning to `CCN(Cc1cccc(S(=O)(=O)O)c1)c1ccc(C(=C2C=CC(=[N+](CC)Cc3cccc(S(=O)(=O)O)c3)C=C2)c2ccccc2S(=O)(=O)[O-])cc1`, the AC50 is 46.6 µM (active) and the call was inactive. As to `Cc1occc1C(=O)Nc1ccc(C(=O)N2CCC(F)(F)/C(=C\C(=O)N3CCC(N4CCCCC4)CC3)c3ccccc32)cc1`, the AC50 was 28.3 µM (active). In the case of `Cc1cn([C@H]2C[C@H](N=[N+]=[N-])[C@@H](CO)O2)c(=O)[nH]c1=O`, the call was inactive. Same read-out and setting: as for `CC(C)(C)c1cc(/C=C2\SC(N)=NC2=O)cc(C(C)(C)C)c1O`, the entry is “inactive”; as for `CC/C(=C(/CC)c1ccc(O)cc1)c1ccc(O)cc1`, “inactive”; as for `COCC(C)OCC(C)OCC(C)O` (centres undefined), “inactive”.

The target in another test is Peroxisome proliferator-activated receptor gamma (Homo sapiens) (UniProt P37231). The test is described as follows: OT_PPARg_PPARgSRC1_0480: Odyssey Thera (OT) 8-hour Protein-Complementation Assay for Peroxisome Proliferator-activated Receptor Gamma / SRC-1 Co-activator (AID 2283387).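 Also: nuclear to cytoplasmic split Venus YFP fluorescence ratio reporting PPARg SRC-1 interaction.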 An outline of the steps:
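Read-out: 488 nm N/C fluorescence ratio from complemented Venus YFP fragments, ≥350 cells per image, gain-of-signal fitted against DMSO baseline. Fusions of PPARg/SRC-1 with IFP1/IFP2 expressed transiently in HEK293T; compounds applied 8 h.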
Consider `CC(=O)N1CCN(c2ccc(OC[C@H]3CO[C@](Cn4ccnc4)(c4ccc(Cl)cc4Cl)O3)cc2)CC1`, for which the compound was classed as inactive. For the compound `O=c1ccc2ccccc2o1`, the outcome was inactive. Take `CCCCCCCCCCCO`: the outcome was inactive. Same read-out and setting: the same measure for `CCCCCCCCN(C)CCCCCCCC`: “inactive”; for `Cc1cccc2ccccc12`: “inactive”; for `CCCCCCCCOc1ccc(C(=O)c2ccccc2)c(O)c1`: “inactive”.

With `Cc1ncc(CO)c(CO)c1O`, the compound was classed as inactive.

With `CCCCCCCCCCCCO`, the compound was classed as inactive. Regarding `Cc1cc2c(cc1C(F)(F)F)N(C(=O)Nc1ccc(Oc3cccnc3C)nc1)CC2`, the call was inactive. Still for that read-out and setting: the same measure for `OC12N=C(c3ccccc3)SC1Cc1cc(Cl)ccc12` (centres undefined): “inactive”. On to `Cc1ccc2oc(CN(Cc3ccccc3)C(=O)Nc3c(F)cc(F)cc3F)c(-c3ccc(Cl)cc3)c2c1`, for which the compound was called inactive. As for `Clc1ccccc1C(c1ccccc1)(c1ccccc1)n1ccnc1`, the result was inactive.

With `NC(=O)c1nc(-c2cccc(-c3cc(F)ccc3OCC(F)(F)C(F)(F)F)c2)n[nH]1`, the result was inactive. On to `COc1cccc([C@H](O)C2CCN(CCc3ccc(F)cc3)CC2)c1OC`, for which the outcome was inactive. As to `CO[C@H]1/C=C/O[C@@]2(C)Oc3c(C)c(O)c4c(O)c(c(/C=N/N5CCN(C)CC5)c(O)c4c3C2=O)NC(=O)/C(C)=C\C=C\[C@H](C)[C@H](O)[C@@H](C)[C@@H](O)[C@@H](C)[C@H](OC(C)=O)[C@@H]1C`, the compound was called inactive. For `CCO[Si](CCCNC(N)=O)(OCC)OCC`, the result was inactive. The same measure, in the same setting: as for `Oc1ccccc1`, the entry is “inactive”; as for `CC[C@@H]1C[C@H](N(Cc2cc(C(F)(F)F)cc(C(F)(F)F)c2)C(C)=O)c2cc(C(F)(F)F)ccc2N1C(=O)OC(C)C`, “inactive”; as for `O=C=NCCCCCCN=C=O`, “inactive”. As to `O=C(O)c1ccccc1C(=O)OCc1ccccc1`, the result was inactive. For `CN1C(=O)CC[C@H]1c1cccnc1`, the result was inactive. Still for that read-out and setting: the same measure for `O=c1[nH]sc2ccccc12`: “inactive”; for `CCCC(=O)OCCC(C)C`: “inactive”. With `CC(O)CC(C)(C)O` (centres undefined), the result was inactive. With `OCCO`, the outcome was inactive.

With `CCN(Cc1cccnc1)C(=O)c1cccc(Cl)c1[C@]1(C)C(=O)N(Cc2ccc(OC)cc2OC)c2ccc(Cl)cc21`, the result was inactive. Take `CCCCOC(=O)CC(CC(=O)OCCCC)(OC(C)=O)C(=O)OCCCC`: the result was inactive. Same read-out and setting: as for `Cc1ccc(C(C)C)cc1`, the entry is “inactive”. For `CCN(Cc1cccc(S(=O)(=O)O)c1)c1ccc(C(=C2C=CC(=[N+](CC)Cc3cccc(S(=O)(=O)O)c3)C=C2)c2ccccc2S(=O)(=O)[O-])cc1`, the call was inactive. The same measure, in the same setting: as for `Cc1occc1C(=O)Nc1ccc(C(=O)N2CCC(F)(F)/C(=C\C(=O)N3CCC(N4CCCCC4)CC3)c3ccccc32)cc1`, the entry is “inactive”; as for `Cc1cn([C@H]2C[C@H](N=[N+]=[N-])[C@@H](CO)O2)c(=O)[nH]c1=O`, “inactive”. With `CC(C)(C)c1cc(/C=C2\SC(N)=NC2=O)cc(C(C)(C)C)c1O`, the AC50 was 77.1 µM (active) and the outcome was inactive. Turning to `COCC(C)OCC(C)OCC(C)O` (centres undefined), the call was inactive.
